Measured values taken from the supplement of paper PMC4466140.

target: SpBzz1-D2; test: SPOT peptide array binding signal intensity (averaged, normalized) (arbitrary units (background-subtracted, floor 0; scale differs between SH3 domains)); higher = stronger binding of the SH3 domain to the peptide
In short: (§1)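 SH3 domains from four yeast species were expressed as GST fusions in E. coli BL21(DE3) and purified on glutathione Sepharose. Each was incubated at 10 μg/ml overnight at 4°C in TBS-based blocking buffer on cellulose membranes bearing synthetic 15-mer peptides, in which serines replaced cysteines. Bound protein was detected with anti-GST antibody, an HRP anti-mouse secondary and luminol, then imaged and quantified with Genespotter. The binding signal is the normalized, background-subtracted spot intensity averaged over replicates, in arbitrary units that are not the same from one domain to another.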

Binder	SPOT peptide array binding signal intensity
NVLRKILEIPLHSFS	≤ 0
DKKTKPTPPPKPSHL	≤ 0

target: SpCyk3; test: as above
In short: as §1

Binder	SPOT peptide array binding signal intensity
NVLRKILEIPLHSFS	0.5
DKKTKPTPPPKPSHL	≤ 0

target: SpHof1; test: as above
In short: as §1

Binder	SPOT peptide array binding signal intensity
NVLRKILEIPLHSFS	2
DKKTKPTPPPKPSHL	0.75

target: SpHof1-2; test: as above
In short: as §1

Binder	SPOT peptide array binding signal intensity
NVLRKILEIPLHSFS	≤ 0
DKKTKPTPPPKPSHL	6.5

target: SpHof1-3; test: as above
In short: as §1

Binder	SPOT peptide array binding signal intensity
NVLRKILEIPLHSFS	591
DKKTKPTPPPKPSHL	86

target: SpHse1; test: as above
In short: as §1

Binder	SPOT peptide array binding signal intensity
NVLRKILEIPLHSFS	2430
DKKTKPTPPPKPSHL	0.75

target: SpLsb1; test: as above
In short: as §1

Binder	SPOT peptide array binding signal intensity
NVLRKILEIPLHSFS	≤ 0
DKKTKPTPPPKPSHL	138

target: SpLsb4; test: as above
In short: as §1

Binder	SPOT peptide array binding signal intensity
NVLRKILEIPLHSFS	≤ 0
DKKTKPTPPPKPSHL	≤ 0

target: SpMyo1; test: as above
In short: as §1

Binder	SPOT peptide array binding signal intensity
NVLRKILEIPLHSFS	≤ 0
DKKTKPTPPPKPSHL	≤ 0

target: SpNbp2; test: as above
In short: as §1

Binder	SPOT peptide array binding signal intensity
NVLRKILEIPLHSFS	32.5
DKKTKPTPPPKPSHL	≤ 0

target: SpPex13; test: as above
In short: as §1

Binder	SPOT peptide array binding signal intensity
NVLRKILEIPLHSFS	2
DKKTKPTPPPKPSHL	1.5

target: SpRvs167; test: as above
In short: as §1

Binder	SPOT peptide array binding signal intensity
NVLRKILEIPLHSFS	≤ 0
DKKTKPTPPPKPSHL	33.3

target: SpSla1-D1-D2; test: as above
In short: as §1

Binder	SPOT peptide array binding signal intensity
NVLRKILEIPLHSFS	≤ 0
DKKTKPTPPPKPSHL	≤ 0

target: SpSla1-D3; test: as above
In short: as §1

Binder	SPOT peptide array binding signal intensity
NVLRKILEIPLHSFS	≤ 0
DKKTKPTPPPKPSHL	1

target: AgAbp1; test: as above
In short: as §1

Binder	SPOT peptide array binding signal intensity
DKKTKPTPPPKPSHL	1090

target: AgBbc1; test: as above
In short: as §1

Binder	SPOT peptide array binding signal intensity
DKKTKPTPPPKPSHL	24.8

target: AgBem1-D1; test: as above
In short: as §1

Binder	SPOT peptide array binding signal intensity
DKKTKPTPPPKPSHL	≤ 0

target: AgBzz1-D1; test: as above
In short: as §1

Binder	SPOT peptide array binding signal intensity
DKKTKPTPPPKPSHL	61

target: AgBzz1-D2; test: as above
In short: as §1

Binder	SPOT peptide array binding signal intensity
DKKTKPTPPPKPSHL	34.5

target: AgCyk3; test: as above
In short: as §1

Binder	SPOT peptide array binding signal intensity
DKKTKPTPPPKPSHL	1

target: AgFus1; test: as above
In short: as §1

Binder	SPOT peptide array binding signal intensity
DKKTKPTPPPKPSHL	6

target: AgHof1; test: as above
In short: as §1

Binder	SPOT peptide array binding signal intensity
DKKTKPTPPPKPSHL	18.5

target: AgHse1; test: as above
In short: as §1

Binder	SPOT peptide array binding signal intensity
DKKTKPTPPPKPSHL	≤ 0

target: AgLsb1; test: as above
In short: as §1

Binder	SPOT peptide array binding signal intensity
DKKTKPTPPPKPSHL	≤ 0

target: AgLsb4; test: as above
In short: as §1

Binder	SPOT peptide array binding signal intensity
DKKTKPTPPPKPSHL	≤ 0

target: AgMyo5; test: as above
In short: as §1

Binder	SPOT peptide array binding signal intensity
DKKTKPTPPPKPSHL	≤ 0

target: AgNbp2; test: as above
In short: as §1

Binder	SPOT peptide array binding signal intensity
DKKTKPTPPPKPSHL	≤ 0

target: AgRvs167; test: as above
In short: as §1

Binder	SPOT peptide array binding signal intensity
DKKTKPTPPPKPSHL	0.167

target: AgSho1; test: as above
In short: as §1

Binder	SPOT peptide array binding signal intensity
DKKTKPTPPPKPSHL	45

target: AgSla1-D1-D2; test: as above
In short: as §1

Binder	SPOT peptide array binding signal intensity
DKKTKPTPPPKPSHL	≤ 0

target: AgSla1-D3; test: as above
In short: as §1

Binder	SPOT peptide array binding signal intensity
DKKTKPTPPPKPSHL	2

target: CaAbp1-D1; test: as above
In short: as §1

Binder	SPOT peptide array binding signal intensity
DKKTKPTPPPKPSHL	1790

target: CaAbp1-D2; test: as above
In short: as §1

Binder	SPOT peptide array binding signal intensity
DKKTKPTPPPKPSHL	3130

target: CaBbc1; test: as above
In short: as §1

Binder	SPOT peptide array binding signal intensity
DKKTKPTPPPKPSHL	50.8

target: CaBem1-D1; test: as above
In short: as §1

Binder	SPOT peptide array binding signal intensity
DKKTKPTPPPKPSHL	≤ 0

target: CaBzz1-D1; test: as above
In short: as §1

Binder	SPOT peptide array binding signal intensity
DKKTKPTPPPKPSHL	1480

target: CaBzz1-D2; test: as above
In short: as §1

Binder	SPOT peptide array binding signal intensity
DKKTKPTPPPKPSHL	262

target: CaCyk3; test: as above
In short: as §1

Binder	SPOT peptide array binding signal intensity
DKKTKPTPPPKPSHL	≤ 0

target: CaFus1; test: as above
In short: as §1

Binder	SPOT peptide array binding signal intensity
DKKTKPTPPPKPSHL	≤ 0

target: CaHof1; test: as above
In short: as §1

Binder	SPOT peptide array binding signal intensity
DKKTKPTPPPKPSHL	0.75

target: CaHse1; test: as above
In short: as §1

Binder	SPOT peptide array binding signal intensity
DKKTKPTPPPKPSHL	8.5

target: CaLsb1; test: as above
In short: as §1

Binder	SPOT peptide array binding signal intensity
DKKTKPTPPPKPSHL	0.5

target: CaLsb4; test: as above
In short: as §1

Binder	SPOT peptide array binding signal intensity
DKKTKPTPPPKPSHL	≤ 0

target: CaMyo5; test: as above
In short: as §1

Binder	SPOT peptide array binding signal intensity
DKKTKPTPPPKPSHL	≤ 0

target: CaNbp2; test: as above
In short: as §1

Binder	SPOT peptide array binding signal intensity
DKKTKPTPPPKPSHL	≤ 0

target: CaRvs167; test: as above
In short: as §1

Binder	SPOT peptide array binding signal intensity
DKKTKPTPPPKPSHL	0.333

target: CaRvs167-3; test: as above
In short: as §1

Binder	SPOT peptide array binding signal intensity
DKKTKPTPPPKPSHL	3.5

target: CaSho1; test: as above
In short: as §1

Binder	SPOT peptide array binding signal intensity
DKKTKPTPPPKPSHL	24

target: CaSla1-D1-D2; test: as above
In short: as §1

Binder	SPOT peptide array binding signal intensity
DKKTKPTPPPKPSHL	≤ 0

target: CaSla1-D3; test: as above
In short: as §1

Binder	SPOT peptide array binding signal intensity
DKKTKPTPPPKPSHL	≤ 0

target: ScAbp1; test: as above
In short: as §1

Binder	SPOT peptide array binding signal intensity
DKKTKPTPPPKPSHL	2120

target: ScBbc1; test: as above
In short: as §1

Binder	SPOT peptide array binding signal intensity
DKKTKPTPPPKPSHL	≤ 0

target: ScBem1-D1; test: as above
In short: as §1

Binder	SPOT peptide array binding signal intensity
DKKTKPTPPPKPSHL	≤ 0

target: ScBzz1-D1; test: as above
In short: as §1

Binder	SPOT peptide array binding signal intensity
DKKTKPTPPPKPSHL	1

target: ScBzz1-D2; test: as above
In short: as §1

Binder	SPOT peptide array binding signal intensity
DKKTKPTPPPKPSHL	46.5

target: ScCyk3; test: as above
In short: as §1

Binder	SPOT peptide array binding signal intensity
DKKTKPTPPPKPSHL	≤ 0

target: ScFus1; test: as above
In short: as §1

Binder	SPOT peptide array binding signal intensity
DKKTKPTPPPKPSHL	1

target: ScHof1; test: as above
In short: as §1

Binder	SPOT peptide array binding signal intensity
DKKTKPTPPPKPSHL	1.5

target: ScHse1; test: as above
In short: as §1

Binder	SPOT peptide array binding signal intensity
DKKTKPTPPPKPSHL	16.5

target: ScLsb1; test: as above
In short: as §1

Binder	SPOT peptide array binding signal intensity
DKKTKPTPPPKPSHL	≤ 0

target: ScLsb2; test: as above
In short: as §1

Binder	SPOT peptide array binding signal intensity
DKKTKPTPPPKPSHL	≤ 0

target: ScLsb3; test: as above
In short: as §1

Binder	SPOT peptide array binding signal intensity
DKKTKPTPPPKPSHL	1270

target: ScLsb4; test: as above
In short: as §1

Binder	SPOT peptide array binding signal intensity
DKKTKPTPPPKPSHL	≤ 0

target: ScMyo3; test: as above
In short: as §1

Binder	SPOT peptide array binding signal intensity
DKKTKPTPPPKPSHL	0.5

target: ScMyo5; test: as above
In short: as §1

Binder	SPOT peptide array binding signal intensity
DKKTKPTPPPKPSHL	≤ 0

target: ScNbp2; test: as above
In short: as §1

Binder	SPOT peptide array binding signal intensity
DKKTKPTPPPKPSHL	4

target: ScPex13; test: as above
In short: as §1

Binder	SPOT peptide array binding signal intensity
DKKTKPTPPPKPSHL	138

target: ScRvs167; test: as above
In short: as §1

Binder	SPOT peptide array binding signal intensity
DKKTKPTPPPKPSHL	≤ 0

target: ScSho1; test: as above
In short: as §1

Binder	SPOT peptide array binding signal intensity
DKKTKPTPPPKPSHL	280

target: ScSla1-D1-D2; test: as above
In short: as §1

Binder	SPOT peptide array binding signal intensity
DKKTKPTPPPKPSHL	≤ 0

target: ScSla1-D3; test: as above
In short: as §1

Binder	SPOT peptide array binding signal intensity
DKKTKPTPPPKPSHL	3

target: SpAbp1-D1; test: as above
In short: as §1

Binder	SPOT peptide array binding signal intensity
DKKTKPTPPPKPSHL	2240

target: SpBbc1; test: as above
In short: as §1

Binder	SPOT peptide array binding signal intensity
DKKTKPTPPPKPSHL	3.5

target: SpBzz1-D1; test: as above
In short: as §1

Binder	SPOT peptide array binding signal intensity
DKKTKPTPPPKPSHL	235
